The campaign covered roughly 310,000 compounds. About 14,000 (4.5%) showed an effect of 50% or more. The effect is printed as a negative number. This is one part of a sample in which strong results are shown more often than they occur.
biological target: human ether-à-go-go-related gene (hERG) potassium channel (human, UniProt Q12809); assay: primary screen, population patch clamp on CHO cells stably expressing hERG; higher = less effect of the substance
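Note: peak tail current of the secondary pulse compared with the same well before compound.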

Chain of human ether-à-go-go-related gene (hERG) potassium channel (Q12809 whole entry, looked up): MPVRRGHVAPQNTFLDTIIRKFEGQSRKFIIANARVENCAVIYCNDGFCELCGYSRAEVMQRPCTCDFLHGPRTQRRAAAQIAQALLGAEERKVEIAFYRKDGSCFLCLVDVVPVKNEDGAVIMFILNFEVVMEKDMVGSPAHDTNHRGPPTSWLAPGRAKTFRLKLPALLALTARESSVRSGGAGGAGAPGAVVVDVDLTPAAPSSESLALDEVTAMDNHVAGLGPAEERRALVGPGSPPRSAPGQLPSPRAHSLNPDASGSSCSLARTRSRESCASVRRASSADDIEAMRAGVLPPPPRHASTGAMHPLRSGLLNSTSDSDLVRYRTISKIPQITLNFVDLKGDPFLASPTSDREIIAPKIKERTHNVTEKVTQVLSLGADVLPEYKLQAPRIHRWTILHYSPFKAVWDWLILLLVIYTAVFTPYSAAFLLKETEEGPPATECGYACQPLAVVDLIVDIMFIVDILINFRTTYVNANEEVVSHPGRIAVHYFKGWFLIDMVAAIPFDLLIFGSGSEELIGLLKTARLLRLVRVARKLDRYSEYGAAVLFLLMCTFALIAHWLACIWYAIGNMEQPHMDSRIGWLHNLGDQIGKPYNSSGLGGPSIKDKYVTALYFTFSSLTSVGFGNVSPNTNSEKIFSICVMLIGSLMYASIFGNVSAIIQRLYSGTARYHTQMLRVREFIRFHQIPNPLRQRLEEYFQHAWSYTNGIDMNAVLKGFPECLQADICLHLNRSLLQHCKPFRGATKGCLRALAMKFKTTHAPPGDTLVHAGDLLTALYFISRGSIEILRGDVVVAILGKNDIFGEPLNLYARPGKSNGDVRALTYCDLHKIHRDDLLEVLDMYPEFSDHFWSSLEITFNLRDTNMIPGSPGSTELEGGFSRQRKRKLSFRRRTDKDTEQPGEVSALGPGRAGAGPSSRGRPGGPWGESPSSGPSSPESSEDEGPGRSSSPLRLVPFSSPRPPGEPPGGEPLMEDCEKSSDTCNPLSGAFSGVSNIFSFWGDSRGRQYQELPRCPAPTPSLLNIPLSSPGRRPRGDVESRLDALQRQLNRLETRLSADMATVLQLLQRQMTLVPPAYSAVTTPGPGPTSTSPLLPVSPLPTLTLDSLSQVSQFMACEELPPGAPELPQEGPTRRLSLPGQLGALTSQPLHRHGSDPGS

Row | SMILES | hERG current change (%, negative = inhibition) at 10uM [%]
1 | O=C(Nc1ccc2cn[nH]c2c1)c1ccc(S(=O)(=O)N2CCOCC2)cc1 | -19.7
2 | Cc1cccc(C(=O)NNC(=O)c2ccc(Br)cc2)c1 | 4.62
3 | O=C(COC(=O)c1ccc(O)cc1)Nc1cc(C(F)(F)F)ccc1N1CCOCC1 | -25
4 | CCOC(=O)C1(CCOc2ccccc2)CCN(Cc2ccncc2)CC1 | -52
5 | CCOc1ccc(NC(=O)CN2CCN(S(=O)(=O)c3ccc(Cl)cc3)CC2)cc1 | -9.26
6 | CC(C)c1ccc(NC(=O)C(c2ccc3c(c2)OCO3)N2CCN(C(=O)c3ccco3)CC2)cc1 (stereo not drawn) | -25
7 | CCOC(=O)c1c(-c2ccc(C)cc2)csc1NC1=NS(=O)(=O)c2ccccc21 | -1.41
8 | O=C(NNC(=S)Nc1ccccc1)c1cccc(S(=O)(=O)N2CCOCC2)c1 | 15.3
9 | Cc1nnc(SCC2=C(C(=O)O)N3C(=O)C(NC(=O)Cn4ncc(Cl)c4C)C3SC2)s1 (stereo not drawn) | 26.9
10 | [2H]c1c([2H])c([2H])c(-c2nc(N3CCCCCC3)sc2C(=O)c2ccccc2)c([2H])c1[2H] | -2.19
11 | CCC(C)N(C(=O)C(F)(F)F)C(C(=O)NC1CCCCC1)c1ccncc1 (stereo not drawn) | 7.62
12 | O=[N+]([O-])c1cccc(S(=O)(=O)N2CCC(c3nc(-c4ccncc4)no3)CC2)c1 | 1.54
13 | CCc1ccc(CN(C)C(C)C(=O)NCc2ccccc2)cc1 (stereo not drawn) | -23.5
14 | CCOc1cc(NCCN2CCOCC2)c([N+](=O)[O-])cc1OCC | -7.79
15 | Cc1cccc(OCC(=O)OCC(=O)N2CCN(C(=O)c3ccco3)CC2)c1C | -31.8
16 | Cc1cc2ncc(-c3cccc(Cl)c3)cn2n1 | 8.42
17 | COc1ccc(S(=O)(=O)Cc2ccc(C(=O)NCC(OC)OC)o2)cc1 | 17.4
18 | NC(=O)c1noc(C(=O)N(CC(=O)NC2CCCC2)Cc2ccc3c(c2)OCO3)c1N | -7.94
19 | CC(=O)c1c(N2CCN(c3ccc(F)cc3)CC2)nc(=S)n(-c2ccccc2)c1C | -75
20 | CCc1ccc2[nH]c(=O)c(CN(Cc3ccco3)C(=S)NCC3CCCO3)cc2c1 (stereo not drawn) | -19
21 | COc1ccccc1NC(=O)NCCN1CCN(c2cccc(Cl)c2)CC1 | -9.6
22 | CN(Cc1cnccn1)C(=O)C1CCC(=O)N(CCc2ccccc2)C1 (stereo not drawn) | 19.7
23 | CC(=O)NCC(=O)N1CCCC(C(=O)c2ccc(-c3ccccc3)c(F)c2)C1 (stereo not drawn) | -25.1
24 | C=CCn1c(SCC(=O)N2CCc3ccccc3C2)nc2sc(CC)cc2c1=O | -34.5
25 | CC(C)c1cccc(C(C)C)c1OCCCCN1CCCC1 | -22.7
26 | Cc1ccc(N2CCN(S(=O)(=O)c3nnc(NC(=O)c4ccco4)s3)CC2)cc1 | 15.6
27 | NNC(=O)c1oc2nc(-c3ccccc3)cc(-c3ccco3)c2c1N | 0.558

Row | SMILES | hERG current change (%, negative = inhibition) at 10uM [%]
28 | CCCCCNC(=O)C(C)Sc1ccc(Cl)cc1 (stereo not drawn) | 10.9
29 | Cc1ccc(C2=NN(S(C)(=O)=O)C(c3cccs3)C2)cc1 (stereo not drawn) | -4.62
30 | CC1CCCCC1N(C)C1CCN(C(=O)CNC(=O)/C=C/c2cccc(Cl)c2)CC1 (stereo not drawn) | -73.6
31 | O=C(CCl)N(Cc1cc(=O)[nH]c2ccccc12)c1ccccc1 | 0.288
32 | CC(NC(=O)C(=O)N1CCOCC1)C(c1cccs1)N1CCN(c2ccccc2)CC1 (stereo not drawn) | 8.31
33 | Cc1ccc(C(=O)OCC(=O)Nc2ncc(Cl)cc2Cl)cc1NC(=O)c1ccco1 | -48.7
34 | N/C(=N\OC(=O)COc1ccc2ccccc2c1)c1ccccn1 | -1.39
35 | O=C(CN(Cc1ccccc1)S(=O)(=O)c1ccc(Br)cc1)NCc1ccco1 | -51.6
36 | CCOC(=O)c1sc(N(Cc2ccccc2)C(=O)CSc2nnc(C3CC3)n2N)nc1C | -26.7
37 | CCC(=O)Nc1ccc(N2CCN(CC)CC2)c(Cl)c1 | -3.56
38 | Cc1cc(C)c(S(=O)(=O)N2CCOC2CNC(=O)C(=O)NCCc2ccc(S(N)(=O)=O)cc2)c(C)c1 (stereo not drawn) | -17.8
39 | N#CC1(c2ccccc2)CCC(NCCc2ccccc2)CC1.O=C(O)C(=O)O (stereo not drawn) | -69.5
40 | Cc1ccc(Nc2nc(N)nc(CN3CCN(c4ccccc4)CC3)n2)cc1Cl | -66.4
41 | CC(C)Oc1cccc(C(=O)C2CCCN(Cc3ccc(Oc4ncccn4)cc3)C2)c1 (stereo not drawn) | -62.6
42 | Cc1c(C(=O)NCc2ccccc2)cnn1-c1ccccc1 | -2.6
43 | CC1CCN(CCCNC(=O)c2cc3sccc3n2C)CC1 | -57.3
44 | O=C(Nc1ccc2c(c1)OC1(CCCC1)O2)C1CC1 | 3.79
45 | CCCc1cc(=O)n2[nH]c(-c3ccc(C)cc3)cc2n1 | -0.208
46 | Cc1cc(Br)ccc1NC(=O)c1cnc(N2CCN(c3ccccn3)CC2)c2ccccc12 | 10
47 | COc1ccc(C(=O)C2CCCN(C(=O)Cn3cncn3)C2)cc1OC (stereo not drawn) | 21.6
48 | CCOc1ccc(NC(=O)CN2CCC(n3cnc4cc(F)ccc43)CC2)cc1 | -74.3
49 | COc1ccc(C(CNC(=O)c2cc(S(=O)(=O)N3CCCC3)ccc2Cl)N2CCCC2)cc1 (stereo not drawn) | -31.6
50 | COc1ccccc1NS(=O)(=O)c1ccc2c(c1)NC(=O)CC(=O)N2 | 14.5
51 | N#C/C(=C\c1cccc([N+](=O)[O-])c1)C(=O)NCc1cccnc1 | -50.8
52 | COc1ccc(/C=N/N=C/c2ccc(OC)cc2)cc1 | 14
53 | CCc1ccc(C(C)NC(=O)/C(C#N)=C\c2cn[nH]c2-c2ccccc2)cc1 (stereo not drawn) | -1.91
54 | COc1ccc(C(CCNCc2ccccc2)c2ccc(F)cc2)cc1 (stereo not drawn) | -66.7

Source: paper PMC4336329 (PLoS ONE, 2015)
